Source: PubChem BioAssay AID1159580 (chemical genetic matrix, 2015)
Several values for one entry are separate records, joined by “and”; a condition that tells them apart may be missing. Identical values can stand only once. Hit rate of the full screen: of about 5,500 compounds, about 2,000 (36%) were called active. Another 18% or so got no clear call; they are omitted. No stated cut-off is given here; in the data, active means normalized growth mostly below about 0.91 (no sharp cut-off); inconclusive means no clear call, values can overlap the other calls; inactive means mostly above about 0.92. This is one part of the list.

Assay: chemical genetic growth profiling, strain panel (AID 1159580);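 further: tested at 20 µM; growth read once vehicle control cultures reached saturation at 30 °C; 1 = growth at the plate median or of vehicle wells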
Conditions: S. cerevisiae deletion strains, growth OD

Measured: normalized growth

C1N2CN3CN1CN(C2)C3
inactive: locus YAL013W, strain DEP1, stronger effect = lower value 0.975 | locus YAL021C, strain ccr4, stronger effect = lower value 0.986 | locus YAL026C, strain drs2, stronger effect = lower value 1 | locus YAL030W, strain snc1, stronger effect = lower value 0.993 | locus YBL061C, strain skt5, stronger effect = lower value 0.991 | locus YBR009C, strain hhf1, stronger effect = lower value 1.03 | locus YBR021W, strain FUR4, stronger effect = lower value 1.06 | locus YBR023C, strain chs3, stronger effect = lower value 0.984 | locus YBR171W, strain sec66, stronger effect = lower value 0.991 | locus YBR229C, strain ROT2, stronger effect = lower value 0.949 | locus YBR231C, strain swc5, stronger effect = lower value 1 | locus YBR279W, strain paf1, stronger effect = lower value 0.985 | locus YCL011C, strain gbp2, stronger effect = lower value 0.986 | locus YCL016C, strain dcc1, stronger effect = lower value 0.961 | locus YCL029C, strain bik1, stronger effect = lower value 0.977 | locus YCL061C, strain MRC1, stronger effect = lower value 0.987 | locus YCL069W, strain vba3, stronger effect = lower value 1 | locus YCR088W, strain abp1, stronger effect = lower value 0.982 | locus YDL005C, strain med2, stronger effect = lower value 0.999 | locus YDL035C, strain GPR1, stronger effect = lower value 0.989 | locus YDL040C, strain nat1, stronger effect = lower value 0.996 | locus YDL074C, strain BRE1, stronger effect = lower value 0.972 | locus YDL101C, strain DUN1, stronger effect = lower value 0.955 | locus YDL134C, strain PPH21, stronger effect = lower value 0.983 | locus YDL185W, strain tfp1, stronger effect = lower value 0.951 | locus YDL192W, strain arf1, stronger effect = lower value 0.972 | locus YDR001C, strain nth1, stronger effect = lower value 0.994 | locus YDR069C, strain doa4, stronger effect = lower value 1.03 | locus YDR101C, strain arx1, stronger effect = lower value 0.977 | locus YDR137W, strain rgp1, stronger effect = lower value 0.985 | locus YDR150W, strain NUM1, stronger effect = lower value 0.972 | locus YDR159W, strain sac3, stronger effect = lower value 1.04 | locus YDR162C, strain NBP2, stronger effect = lower value 0.954 | locus YDR195W, strain ref2 1.01 | locus YDR297W, strain sur2, stronger effect = lower value 0.986 | locus YDR318W, strain mcm21, stronger effect = lower value 0.98 | locus YDR334W, strain swr1, stronger effect = lower value 0.974 | locus YDR335W, strain msn5, stronger effect = lower value 0.997 | locus YDR388W, stronger effect = lower value 0.976 | locus YDR392W, strain spt3, stronger effect = lower value 0.923 | locus YDR502C, strain sam2, stronger effect = lower value 0.966 | locus YEL003W, strain gim4, stronger effect = lower value 1 | locus YEL037C, strain rad23, stronger effect = lower value 0.982 | locus YEL061C, strain CIN8 (second series), stronger effect = lower value 0.978 | locus YEL061C, strain CIN8, stronger effect = lower value 0.983 | locus YER015W, strain faa2, stronger effect = lower value 0.988 | locus YER016W, strain bim1, stronger effect = lower value 0.999 | locus YER110C, stronger effect = lower value 0.975 | locus YER111C, strain swi4, stronger effect = lower value 0.978 | locus YER155C, strain BEM2 (second series), stronger effect = lower value 0.991 | locus YER155C, strain BEM2, stronger effect = lower value 0.982 | locus YER167W, strain BCK2, stronger effect = lower value 0.984 | locus YFR010W, strain ubp6, stronger effect = lower value 0.988 | locus YGL078C, strain dbp3, stronger effect = lower value 0.942 | locus YGL086W, strain mad1, stronger effect = lower value 0.991 | locus YGL167C, strain pmr1, stronger effect = lower value 0.992 | locus YGL173C, strain kem1, stronger effect = lower value 0.994 | locus YGL227W, strain vid30, stronger effect = lower value 1 | locus YGL240W, strain doc1, stronger effect = lower value 0.999 | locus YGL248W, strain PDE1, stronger effect = lower value 0.973 | locus YGL253W, strain hxk2, stronger effect = lower value 0.998 | locus YGR078C, strain PAC10, stronger effect = lower value 0.973 | locus YGR135W, strain pre9, stronger effect = lower value 0.934 | locus YGR229C, strain SMI1, stronger effect = lower value 0.966 | locus YGR252W, strain gcn5, stronger effect = lower value 1.12 | locus YHR013C, strain ard1, stronger effect = lower value 0.95 | locus YHR027C, strain rpn1, stronger effect = lower value 0.99 | locus YHR030C, strain SLT2, stronger effect = lower value 0.99 and 0.968 | locus YHR079C, strain IRE1 (second series), stronger effect = lower value 0.974 | locus YHR079C, strain IRE1, stronger effect = lower value 0.929 | locus YHR094C, strain hxt1, stronger effect = lower value 0.976 | locus YHR129C, strain ARP1, stronger effect = lower value 0.978 | locus YHR142W, strain chs7, stronger effect = lower value 0.973 | locus YHR200W, strain rpn10, stronger effect = lower value 0.975 | locus YIL066C, strain RNR3, stronger effect = lower value 0.984 | locus YIL073C, strain SPO22, stronger effect = lower value 0.895 | locus YIL125W, strain kgd1, stronger effect = lower value 0.979 | locus YIR030C, strain dcg1, stronger effect = lower value 0.976 | locus YJL092W, strain hpr5, stronger effect = lower value 0.982 | locus YJL095W, strain BCK1 (second series), stronger effect = lower value 0.986 | locus YJL095W, strain BCK1, stronger effect = lower value 0.988 and 0.948 | locus YJL115W, strain asf1, stronger effect = lower value 0.985 | locus YJL129C, strain trk1, stronger effect = lower value 0.979 | locus YJL134W, strain LCB3, stronger effect = lower value 0.98 | locus YJL154C, strain vps35, stronger effect = lower value 0.991 | locus YJL164C, strain tpk1, stronger effect = lower value 0.99 | locus YJL166W, strain qcr8, stronger effect = lower value 0.964 | locus YJL168C, strain set2, stronger effect = lower value 0.985 | locus YJL187C, strain SWE1 (second series), stronger effect = lower value 0.975 | locus YJL187C, strain SWE1, stronger effect = lower value 0.988 | locus YJR043C, strain POL32, stronger effect = lower value 0.997 | locus YJR066W, strain TOR1, stronger effect = lower value 0.987
